# According to PubChem BioAssay (Tox21):
# Activity calls are given as the source filed them. The call rests on the fitted dose curve; in most records, active means well fitted activation curve with a large enough effect in the repeat runs; inconclusive means weak or mixed curves; inactive means flat fitted curve, though single readings scatter.
# Molecular target: Androgen receptor (Homo sapiens) (UniProt P10275)
# Experiment: qHTS assay to identify small molecule agonists of the androgen receptor (AR) signaling pathway using the MDA cell line (AID 743040; further: nearly all actives have a fitted effect of over 20% in size)
# Details: MDA-kb2 AR-luc cells, MMTV luciferase, 16 h, stronger effect = higher value; series mostly up to 70.3 µM; activity change: at the top concentration
# Source text: National Center for Advancing Translational Sciences [NCATS]
# NIH Chemical Genomics Center [NCGC]
# U.S. Environmental Protection Agency [EPA]
# National Institutes of Environmental Health Sciences [NIEHS]
# National Toxicology Program [NTP]
# U.S. Food and Drug Administration [FDA]
# Androgen receptor (AR), a nuclear hormone receptor, plays a critical role in AR-dependent prostate cancer and other androgen related diseases. Endocrine disrupting chemicals (EDCs) and their interactions with steroid hormone receptors like AR may cause disruption of normal endocrine function as well as interfere with metabolic homeostasis, reproduction, developmental and behavioral functions. To identify the compounds that activate AR signaling, MDA-kb2 AR-luc cell line (from ATCC, deposited by Wilson et al.) was used to screen the Tox21 10K compound library. MDA-kb2 AR-luc cell line is human breast carcinoma cell line that was stably transfected with a luciferase reporter gene under control of the MMTV promoter containing response elements for both androgen receptor (AR) and glucocorticoid receptor (GR).
# Tox21 Assay Protocol Summary:
# MDA-kb2 AR-luc cells were dispensed at 3,000 cells/5 uL/well of culture medium into white wall/solid-bottom 1536-well plates using a Multidrop Combi (ThermoFisher Scientific, Waltham, MA) dispenser. After the assay plates were incubated at 37C and 0% CO2 for 5 h, 23 nL of compounds dissolved in DMSO, positive controls or DMSO only was transferred to the assay plate by a Pintool station (Kalypsys, San Diego, CA). The plates were incubated at 37C and 0% CO2 for 16 h. Then 4 uL of ONE-Glo reagent (Promega, Madison, WI) was added to each plate using a Bioraptr Flying Reagent Dispenser (FRD) workstation (Beckman Coulter, Indianapolis, IN, USA) and luminescence was quantified on a ViewLux (PerkinElmer, Shelton, CT) plate reader after 30 min incubation at room temperature.
# On the % scale 0 is the no-effect control and ±100 the full control effect.
# Chain of Androgen receptor (Homo sapiens) (P10275 whole entry, looked up): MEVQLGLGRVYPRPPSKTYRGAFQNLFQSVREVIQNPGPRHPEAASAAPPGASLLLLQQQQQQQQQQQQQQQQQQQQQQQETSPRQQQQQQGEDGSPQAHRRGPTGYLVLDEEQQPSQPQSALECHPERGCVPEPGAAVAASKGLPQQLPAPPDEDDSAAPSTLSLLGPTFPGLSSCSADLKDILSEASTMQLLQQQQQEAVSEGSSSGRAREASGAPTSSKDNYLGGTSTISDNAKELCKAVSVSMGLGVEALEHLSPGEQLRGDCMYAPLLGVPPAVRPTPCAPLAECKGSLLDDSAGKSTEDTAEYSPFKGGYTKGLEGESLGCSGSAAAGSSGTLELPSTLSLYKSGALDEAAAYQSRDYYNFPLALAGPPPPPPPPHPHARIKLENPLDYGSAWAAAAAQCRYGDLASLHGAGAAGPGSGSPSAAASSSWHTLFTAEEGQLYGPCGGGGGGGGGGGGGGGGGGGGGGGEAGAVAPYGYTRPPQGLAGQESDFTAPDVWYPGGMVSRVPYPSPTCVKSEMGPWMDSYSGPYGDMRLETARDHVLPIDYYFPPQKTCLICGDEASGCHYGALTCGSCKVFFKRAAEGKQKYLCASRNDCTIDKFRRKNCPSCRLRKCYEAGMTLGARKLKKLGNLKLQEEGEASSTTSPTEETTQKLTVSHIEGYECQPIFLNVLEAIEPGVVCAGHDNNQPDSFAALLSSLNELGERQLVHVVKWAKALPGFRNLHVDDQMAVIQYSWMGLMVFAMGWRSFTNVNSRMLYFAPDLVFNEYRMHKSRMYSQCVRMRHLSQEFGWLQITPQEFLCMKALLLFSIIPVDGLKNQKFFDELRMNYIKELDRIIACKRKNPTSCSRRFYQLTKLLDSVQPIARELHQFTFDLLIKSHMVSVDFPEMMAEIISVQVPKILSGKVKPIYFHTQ
row,SMILES,activity change
1,CCCCCCCCCCCCCC(=O)OC,-0.177% (inactive)
2,COc1ccc(/C=N/NC(=O)c2ccncc2)cc1OC,0.0486% (inactive)
3,Nc1cc(C(=O)O)ccc1Cl,0.575% (inactive)
4,O=C(CN1CCN(Cc2ccc3c(c2)OCO3)CC1)N1c2ccccc2Sc2ccccc21,-6.06% (inactive)
5,CCCCCCCCCCCCCCCCI,0.844% [at 32.5 µM] (inactive)
6,O=S(=O)(O)SSS(=O)(=O)O,-0.258% (inactive)
7,Nc1ccnc(=O)[nH]1,0.0611% (inactive)
8,O=CN1CCOCC1,-0.439% (inactive)
9,C=CCCCCCCCCCCC,4.86% [at 8.47 µM] (inactive)
10,COC(OC)C(C)c1ccccc1 (configuration not stated),-1.58% (inactive)
11,CCCCC[Si](OCC)(OCC)OCC,0.976% (inactive)
12,O=C(O)c1ccccc1C(=O)Nc1ccc(S(=O)(=O)Nc2nccs2)cc1,0.757% (inactive)
13,CNC(=O)NC,0.63% [at 95 µM] (inactive)
14,CC(=O)OC(C(=O)c1ccccc1)c1ccccc1 (configuration not stated),-0.0736% [at 95 µM] (inactive)
15,CN[C@@H]1[C@H](O)[C@H](NC)[C@H]2O[C@@]3(O)C(=O)C[C@@H](C)O[C@H]3O[C@@H]2[C@H]1O,0.762% [at 32.5 µM] (inactive)
16,Cn1c(=O)c2c(ncn2CC2OCCO2)n(C)c1=O,0.261% (inactive)

row,SMILES,activity change
1,COCC(=O)Nc1c(I)c(C(=O)NCC(O)CO)c(I)c(C(=O)N(C)CC(O)CO)c1I (configuration not stated),-1.09% [at 32.5 µM] (inactive)
2,C=CCOCC(O)CCl (configuration not stated),1.72% (inactive)
3,OC(CCN1CCCCC1)(c1ccccc1)c1ccccc1,0.587% (inactive)
4,Cc1ncc([N+](=O)[O-])n1CC(O)CCl (configuration not stated),-1.69% [at 32.5 µM] (inactive)
5,O=c1[nH]c(=O)c2ccccc2o1,0.289% (inactive)
6,NCCc1ccn[nH]1,-0.204% [at 32.5 µM] (inactive)
7,O=C1OC(=O)c2cc(Oc3ccc4c(c3)C(=O)OC4=O)ccc21,0.172% (inactive)
8,CCCOCCOCCOCCO,-1.69% (inactive)
9,CCNC(=O)/C=C/c1cccc(Br)c1,0.0889% (inactive)
10,COc1cc([N+](=O)[O-])ccc1N,-0.0056% (inactive)
11,CCCCCCCCCCC,0.573% (inactive)
12,CCC(C)(C)C1CCC(=O)CC1,-1.29% (inactive)
13,O=C(O)c1ccccc1C(=O)OCc1ccccc1,1.15% (inactive)
14,O=C1c2ccccc2-c2ccccc21,-0.527% [at 95 µM] (inactive)
15,Nc1ccc(S(=O)(=O)Nc2ccccn2)cc1,-0.598% [at 32.5 µM] (inactive)
16,CC(C)COC(=O)COc1ccc(Cl)cc1Cl,0.88% (inactive)
